Measurements as given in the supplement of paper PMC4466140.

Tests used:
Test in all cases: SPOT peptide array binding signal intensity (averaged, normalized) (arbitrary units (background-subtracted, floor 0; scale differs between SH3 domains)); higher = stronger binding of the SH3 domain to the peptide
CaNbp2 = target: CaNbp2
How it was run: (§1)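 GST-fused SH3 domains from four yeast species were expressed in E. coli BL21(DE3), purified on glutathione Sepharose and incubated at 10 μg/ml overnight at 4°C in TBS-based blocking buffer on cellulose membranes carrying synthetic 15-mer peptides, with cysteines replaced by serines. Bound protein was detected with anti-GST antibody, an HRP anti-mouse secondary and luminol, then imaged and quantified with Genespotter. Binding signal is the normalized, background-subtracted spot intensity averaged over replicates, in arbitrary units that differ between domains.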

CaRvs167 = target: CaRvs167
How it was run: as §1

CaRvs167-3 = target: CaRvs167-3
How it was run: as §1

CaSho1 = target: CaSho1
How it was run: as §1

CaSla1-D1-D2 = target: CaSla1-D1-D2
How it was run: as §1

CaSla1-D3 = target: CaSla1-D3
How it was run: as §1

ScAbp1 = target: ScAbp1
How it was run: as §1

ScBbc1 = target: ScBbc1
How it was run: as §1

ScBem1-D1 = target: ScBem1-D1
How it was run: as §1

ScBzz1-D1 = target: ScBzz1-D1
How it was run: as §1

ScBzz1-D2 = target: ScBzz1-D2
How it was run: as §1

ScCyk3 = target: ScCyk3
How it was run: as §1

ScFus1 = target: ScFus1
How it was run: as §1

ScHof1 = target: ScHof1
How it was run: as §1

ScHse1 = target: ScHse1
How it was run: as §1

ScLsb1 = target: ScLsb1
How it was run: as §1

ScLsb2 = target: ScLsb2
How it was run: as §1

ScLsb3 = target: ScLsb3
How it was run: as §1

ScLsb4 = target: ScLsb4
How it was run: as §1

ScMyo3 = target: ScMyo3
How it was run: as §1

ScMyo5 = target: ScMyo5
How it was run: as §1

ScNbp2 = target: ScNbp2
How it was run: as §1

ScPex13 = target: ScPex13
How it was run: as §1

ScRvs167 = target: ScRvs167
How it was run: as §1

ScSho1 = target: ScSho1
How it was run: as §1

ScSla1-D1-D2 = target: ScSla1-D1-D2
How it was run: as §1

ScSla1-D3 = target: ScSla1-D3
How it was run: as §1

SpAbp1-D1 = target: SpAbp1-D1
How it was run: as §1

SpBbc1 = target: SpBbc1
How it was run: as §1

SpBzz1-D1 = target: SpBzz1-D1
How it was run: as §1

SpBzz1-D2 = target: SpBzz1-D2
How it was run: as §1

SpCyk3 = target: SpCyk3
How it was run: as §1

SpHof1 = target: SpHof1
How it was run: as §1

SpHof1-2 = target: SpHof1-2
How it was run: as §1

SpHof1-3 = target: SpHof1-3
How it was run: as §1

SpHse1 = target: SpHse1
How it was run: as §1

SpLsb1 = target: SpLsb1
How it was run: as §1

SpLsb4 = target: SpLsb4
How it was run: as §1

SpMyo1 = target: SpMyo1
How it was run: as §1

SpNbp2 = target: SpNbp2
How it was run: as §1

SpPex13 = target: SpPex13
How it was run: as §1

SpRvs167 = target: SpRvs167
How it was run: as §1

SpSla1-D1-D2 = target: SpSla1-D1-D2
How it was run: as §1

SpSla1-D3 = target: SpSla1-D3
How it was run: as §1

Binder: DRIRMFIRFPKFLLE
- SPOT peptide array binding signal intensity (CaNbp2): 1050
- SPOT peptide array binding signal intensity (CaRvs167): 238
- SPOT peptide array binding signal intensity (CaRvs167-3): 413
- SPOT peptide array binding signal intensity (CaSho1): 1280
- SPOT peptide array binding signal intensity (CaSla1-D1-D2): 67
- SPOT peptide array binding signal intensity (CaSla1-D3): 182
- SPOT peptide array binding signal intensity (ScAbp1): 52.5
- SPOT peptide array binding signal intensity (ScBbc1): 1.5
- SPOT peptide array binding signal intensity (ScBem1-D1): 3
- SPOT peptide array binding signal intensity (ScBzz1-D1): 16
- SPOT peptide array binding signal intensity (ScBzz1-D2): 12.5
- SPOT peptide array binding signal intensity (ScCyk3): 62
- SPOT peptide array binding signal intensity (ScFus1): 601
- SPOT peptide array binding signal intensity (ScHof1): 1.25
- SPOT peptide array binding signal intensity (ScHse1): 1400
- SPOT peptide array binding signal intensity (ScLsb1): ≤ 0
- SPOT peptide array binding signal intensity (ScLsb2): ≤ 0
- SPOT peptide array binding signal intensity (ScLsb3): 87
- SPOT peptide array binding signal intensity (ScLsb4): 19
- SPOT peptide array binding signal intensity (ScMyo3): 1
- SPOT peptide array binding signal intensity (ScMyo5): 1
- SPOT peptide array binding signal intensity (ScNbp2): 356
- SPOT peptide array binding signal intensity (ScPex13): 14.8
- SPOT peptide array binding signal intensity (ScRvs167): 22.7
- SPOT peptide array binding signal intensity (ScSho1): 870
- SPOT peptide array binding signal intensity (ScSla1-D1-D2): 48.5
- SPOT peptide array binding signal intensity (ScSla1-D3): 69
- SPOT peptide array binding signal intensity (SpAbp1-D1): 334
- SPOT peptide array binding signal intensity (SpBbc1): 2.5
- SPOT peptide array binding signal intensity (SpBzz1-D1): 103
- SPOT peptide array binding signal intensity (SpBzz1-D2): 5.5
- SPOT peptide array binding signal intensity (SpCyk3): 16
- SPOT peptide array binding signal intensity (SpHof1): 264
- SPOT peptide array binding signal intensity (SpHof1-2): 35.8
- SPOT peptide array binding signal intensity (SpHof1-3): 1130
- SPOT peptide array binding signal intensity (SpHse1): 1300
- SPOT peptide array binding signal intensity (SpLsb1): 1.25
- SPOT peptide array binding signal intensity (SpLsb4): 139
- SPOT peptide array binding signal intensity (SpMyo1): 10.8
- SPOT peptide array binding signal intensity (SpNbp2): 957
- SPOT peptide array binding signal intensity (SpPex13): 38
- SPOT peptide array binding signal intensity (SpRvs167): 40.3
- SPOT peptide array binding signal intensity (SpSla1-D1-D2): ≤ 0
- SPOT peptide array binding signal intensity (SpSla1-D3): 49
